PubChem BioAssay AID602340 (Broad Institute, 2012)
In all, about 330,000 compounds went through this assay and about 2,600 (0.79%) were called active.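 How the source made its calls: active means mean ATP rescue above about 67%, or every replicate alone reaching that limit (limit read from the data, passing the limit was not always enough); inconclusive means no clear call, values can overlap the other calls; inactive means mean under the limit and some replicate under it.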 This excerpt belongs to a sample that is enriched for actives.

Test: suppressors of statin myotoxicity in C2C12 myotubes, primary screen, cell-based, single point, plate reader (AID 602340);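 further: myotubes were challenged with 10 µM simvastatin during compound exposure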
Conditions: C2C12 myotubes + simvastatin, ATP luminescence, 48 h; at 7.49 µM; active compounds read high; scaled: DMSO 0, geranylgeraniol control 100

Question: For `COc1ccc2nc(N3C(=O)C(O)=C(C(=O)c4ccco4)C3c3ccco3)sc2c1` (stereo unspecified), which rescue of ATP level is on record?
Answer: 9.9% (inactive)

Question: Which rescue of ATP level does the source give for `Cc1ccc(C2=CSC3=NS(=O)(=O)CCN23)cc1C` here?
Answer: 1.19% (inactive)

Question: With `CO[C@H]1CN(C)C(=O)c2ccc(NC(C)=O)cc2OC[C@H](C)N(C(=O)c2ccccc2)C[C@H]1C` as the compound, how does the rescue of ATP level read?
Answer: 3.84% (inactive)

Question: For `Oc1ccc(-c2onc3ccc(Cl)cc23)cc1`, which rescue of ATP level is on record?
Answer: 108% (active)

Question: Which rescue of ATP level does the source give for `CCC(CC)c1nnc(NC(=O)C2CCN(C(=O)c3ccco3)CC2)s1` here?
Answer: -3.16% (inactive)

Question: With `O=S(=O)(c1ccccc1)N(CC(O)CN1CCCCC1)c1ccccc1` (stereo unspecified) as the compound, how does the rescue of ATP level read?
Answer: 152% (active)

Question: Which rescue of ATP level does the source give for `Cc1ccc(S(=O)(=O)NCCC(=O)Nc2ccc(C)c(Cl)c2)cc1C` here?
Answer: 1.52% (inactive)

Question: With `CC(C)NC(=O)N1[C@H](CO)[C@@H]2c3ccccc3N(C(=O)c3ccccc3F)C[C@@H]21` as the compound, how does the rescue of ATP level read?
Answer: 6.22% (inactive)

Question: With `CC1=CC(=O)C=CC1(C)C(Cl)(Cl)Cl` (stereo unspecified) as the compound, how does the rescue of ATP level read?
Answer: 112% (active)

Question: For `O=C(C[C@@H]1C[C@H]2c3cc(NC(=O)Nc4ccccc4)ccc3O[C@H]2[C@@H](CO)O1)NC1CCCCC1`, which rescue of ATP level is on record?
Answer: 4.79% (inactive)

Question: With `CO[C@H]1CN(C)C(=O)c2cc(NC(=O)C3CC3)ccc2OC[C@H](C)N(Cc2ccccc2)C[C@H]1C` as the compound, how does the rescue of ATP level read?
Answer: 14.1% (inactive)

Question: For `COc1ccccc1NC(=O)N1C[C@H]2[C@@H](c3ccccc31)[C@H](CO)N2Cc1ccc2c(c1)OCO2`, which rescue of ATP level is on record?
Answer: 46.6% (inactive)

Question: For `COc1ccc2nc(N3CCN(C(=O)c4ccc([N+](=O)[O-])o4)CC3)sc2c1`, which rescue of ATP level is on record?
Answer: 73.2% (active)

Question: With `Cc1ccc(S(=O)(=O)N(CC(O)CN2CCCCC2)c2cccc([N+](=O)[O-])c2)cc1` (stereo unspecified) as the compound, how does the rescue of ATP level read?
Answer: 5.45% (inactive)

Question: Which rescue of ATP level does the source give for `C[C@H](CO)N1C[C@H](C)[C@H](CN(C)C(=O)Nc2cccc3ccccc23)OCCCC[C@H](C)Oc2ccc(NC(=O)Nc3ccc4c(c3)OCO4)cc2C1=O` here?
Answer: 90.3% (active)

Question: Which rescue of ATP level does the source give for `COc1ccccc1-c1cn(CC[C@@H]2CC[C@@H](NC(=O)c3ccccc3F)[C@H](CO)O2)nn1` here?
Answer: 6.43% (inactive)

Question: For `CCCNC(=O)N1[C@H](CNC(C)=O)[C@@H](c2ccc(C3=CCCC3)cc2)[C@@H]1CO`, which rescue of ATP level is on record?
Answer: 17.7% (inactive)

Question: For `CCOC(=O)c1cc2sccc2n1Cc1ccc(C#N)cc1`, which rescue of ATP level is on record?
Answer: 29.8% (inactive)

Question: With `C[C@H]1CN([C@@H](C)CO)C(=O)c2cccc(NC(=O)Nc3ccc(C(F)(F)F)cc3)c2O[C@@H]1CN(C)Cc1ccccc1` as the compound, how does the rescue of ATP level read?
Answer: -12.1% (inactive)

Question: For `COc1ccc(OC)c(-c2csc(-c3cccs3)n2)c1`, which rescue of ATP level is on record?
Answer: -1.11% (inactive)

Question: Which rescue of ATP level does the source give for `Cc1noc(C)c1NC(=O)Nc1ccc2c(c1)CC(=O)N([C@@H](C)CO)C[C@H](C)[C@@H](CN(C)C(=O)Nc1ccc3c(c1)OCO3)O2` here?
Answer: -8.55% (inactive)

Question: For `Cc1ccc(O)c(CNc2nc3ccccc3[nH]2)c1`, which rescue of ATP level is on record?
Answer: 2.19% (inactive)

Question: Which rescue of ATP level does the source give for `Cn1c(SCC(=O)Nc2ccc(Cl)cc2)nc(O)cc1=O` here?
Answer: 21.6% (inactive)

Question: Which rescue of ATP level does the source give for `CCCNC(=O)N(C)C[C@@H]1Oc2ncc(-c3ccccc3F)cc2C(=O)N([C@@H](C)CO)C[C@H]1C` here?
Answer: 15.3% (inactive)

Question: With `COc1ccc(-c2cc(C(=O)Nc3ccccc3O)c3ccccc3n2)cc1` as the compound, how does the rescue of ATP level read?
Answer: 14.3% (inactive)

Question: Which rescue of ATP level does the source give for `COc1ccc2[nH]c(=O)c(CN(CC3CCCO3)C(=O)Nc3ccccc3)cc2c1` (stereo unspecified) here?
Answer: -11.6% (inactive)

Question: Which rescue of ATP level does the source give for `CC(C)OCCCNC(=O)CN1C(=O)/C(=C/c2ccccc2F)Oc2ccccc21` here?
Answer: -11.5% (inactive)

Question: For `Cc1ccc(SCC(=O)NNC(=O)c2ccc(S(C)(=O)=O)cc2)cc1`, which rescue of ATP level is on record?
Answer: 90% (active)

Question: Which rescue of ATP level does the source give for `CCC(=O)N(C)C[C@@H]1Oc2cc(C#Cc3cccnc3)ccc2S(=O)(=O)N([C@H](C)CO)C[C@@H]1C` here?
Answer: 29.4% (inactive)

Question: For `O=C(C[C@H]1C=C[C@@H](NC(=O)C2CCOCC2)[C@@H](CO)O1)NCC1CCCCC1`, which rescue of ATP level is on record?
Answer: -2.92% (inactive)

Question: With `CO[C@H]1CN(C)C(=O)c2ccc(NC(=O)C3CC3)cc2OC[C@H](C)N(CCc2ccccc2)C[C@H]1C` as the compound, how does the rescue of ATP level read?
Answer: 15.6% (inactive)

Question: For `CN1C(=O)c2cc(NS(=O)(=O)c3ccc(F)cc3)ccc2OC[C@@H]2O[C@@H](CC(=O)O)CC[C@H]21`, which rescue of ATP level is on record?
Answer: 1.01% (inactive)

Question: With `C[C@H](CO)N1C[C@H](C)[C@H](CN(C)Cc2ccncc2)Oc2ccc(NS(=O)(=O)c3cn(C)cn3)cc2C1=O` as the compound, how does the rescue of ATP level read?
Answer: -11.2% (inactive)

Question: Which rescue of ATP level does the source give for `O=C(COC(=O)c1cc(S(=O)(=O)N2CCOCC2)ccc1F)NC1CC1` here?
Answer: -0.144% (inactive)

Question: For `O=C(c1ccco1)N(Cc1nc2ccccc2c(=O)[nH]1)C1CCCC1`, which rescue of ATP level is on record?
Answer: 69.1% (active)

Question: For `CCCCOC(=O)Nc1sc2nc(C)cc(C)c2c1-n1cccc1`, which rescue of ATP level is on record?
Answer: 66.9% (active)

Question: Which rescue of ATP level does the source give for `COc1cccc(C(=O)Nc2ccc3c(c2)OC[C@H](C)N(C(C)=O)C[C@@H](C)[C@@H](OC)CN(C)C3=O)c1` here?
Answer: 5.61% (inactive)

Question: For `CC(=O)Nc1ccc(C(=O)CSc2nc3ccc(C)cc3[nH]2)cc1`, which rescue of ATP level is on record?
Answer: 107% (active)

Question: With `COc1cccc(C(=O)n2ccc(-c3cccs3)n2)c1` as the compound, how does the rescue of ATP level read?
Answer: 132% (active)

Question: Which rescue of ATP level does the source give for `NC(N)=Nc1nc(-c2ccccc2)c2cc(Cl)ccc2n1` here?
Answer: -791% (inactive)

Question: Which rescue of ATP level does the source give for `CC(C)C#Cc1ccc2c(c1)O[C@@H](CN(C)C(=O)CN(C)C)[C@@H](C)CN([C@H](C)CO)S2(=O)=O` here?
Answer: -17.5% (inactive)

Question: With `CCCNC(=O)C[C@H]1CC[C@H]2[C@@H](COC[C@H](O)CN2C(=O)Nc2c(C)noc2C)O1` as the compound, how does the rescue of ATP level read?
Answer: 5.16% (inactive)

Question: For `CCOC(=O)c1c(-c2ccc(C)cc2C)csc1NC(=O)CSc1nnnn1C`, which rescue of ATP level is on record?
Answer: 8.4% (inactive)

Question: For `Cc1cccc(-c2ccc([C@@H]3[C@H](CO)N4CCCCN(C(=O)c5ccc6c(c5)OCO6)C[C@@H]34)cc2)c1`, which rescue of ATP level is on record?
Answer: -11.7% (inactive)

Question: Which rescue of ATP level does the source give for `C=CCNC(=S)N/N=C/c1ccc(C)s1` here?
Answer: 5.1% (inactive)

Question: Which rescue of ATP level does the source give for `CO[C@@H]1CN(C)C(=O)c2ccc(NC(=O)c3cccc(Oc4ccccc4)c3)cc2OC[C@H](C)NC[C@@H]1C` here?
Answer: -3.89% (inactive)
